A selection: hits, their analogues and other compounds. The true share with any hit is near 9.9%.
ALDH1A1 block = blocks purified human ALDH1A1 activity; 220,000 compounds, 7.3% hits; Purified ALDH1A1, NADH fluorescence, propionaldehyde substrate; Potency, µM (doses to about 75.3 µM), usual class: inhibitors; P00352
Target sequence (P00352 whole entry, looked up): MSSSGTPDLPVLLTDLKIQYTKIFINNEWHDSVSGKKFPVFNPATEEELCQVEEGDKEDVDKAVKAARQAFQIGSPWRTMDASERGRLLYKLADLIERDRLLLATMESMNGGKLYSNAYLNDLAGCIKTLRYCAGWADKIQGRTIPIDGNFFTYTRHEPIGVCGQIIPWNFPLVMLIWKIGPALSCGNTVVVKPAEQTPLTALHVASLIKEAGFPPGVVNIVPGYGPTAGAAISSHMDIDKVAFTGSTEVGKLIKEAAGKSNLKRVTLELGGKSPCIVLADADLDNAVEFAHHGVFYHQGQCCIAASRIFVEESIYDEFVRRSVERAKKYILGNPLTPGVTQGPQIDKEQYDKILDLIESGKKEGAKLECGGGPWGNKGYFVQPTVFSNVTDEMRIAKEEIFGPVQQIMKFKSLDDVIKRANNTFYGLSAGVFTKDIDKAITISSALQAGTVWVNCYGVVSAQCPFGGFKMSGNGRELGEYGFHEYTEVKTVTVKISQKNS
HPGD inh = inhibitors of human 15-hydroxyprostaglandin dehydrogenase (HPGD). P15428. purified HPGD, NADH fluorescence kinetic, PGE2 substrate. Potency, µM, usual class: inhibitors. 150,000 compounds, 4.3% hits. AID 894
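20 nM HPGD preincubated 15 min at room temperature with compound in 50 mM Tris-HCl pH 8, 0.01% Tween 20. Started with 1 mM NAD+ and 30 uM prostaglandin E2; NADH fluorescence (360/450 nm) read 5 times over 30-s intervals, last minus first.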
Tau FP inhib = blocks human tau fibril formation measured by polarization | P10636 | K18 P301L tau heparin fibrillization, Alexa594 FP, 6 h | Potency, µM (series often up to 57.7 µM), actives largely listed as inhibitors | 280,000 compounds, 0.39% hits | AID 1468; active = well fitted curve in the direction sought with a large enough effect; inconclusive = small, poorly fitted or top-dose-only effect, or another doubt; inactive = no such curve, though single readings can be large; an effect the other way counts as inactive or inconclusive; note: nearly all actives have a fitted effect of over 55% in size
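Compound effects on tau fibrillization are measured by Alexa 594 fluorescence polarization (ex 555, em 632 nm). K18 P301L tau is used at 15 uM with 0.24 uM labeled tracer, and 20 uM heparin induces aggregation over 6 hr at 37 C.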
JMJD2E inh = blocks human JMJD2E demethylase activity; Potency, µM (doses to about 57.1 µM), hits mostly inhibitors; B2RXH2; JMJD2E catalytic domain, FDH-coupled NADH fluorescence (FDH is formaldehyde dehydrogenase); 230,000 compounds, 1.6% hits; note: nearly all actives have a fitted effect of over 50% in size
Tau fluor cs = counter-screen for tau fibril formation inhibitors; 280,000 compounds, 0.93% hits; AID 1463; Potency, µM (top dose mostly 57.7 µM); tau K18 P301L Alexa594 fluorescence, heparin fibrillization; active = well fitted curve in the direction sought with a large enough effect; inconclusive = small, poorly fitted or top-dose-only effect, or another doubt; inactive = no such curve, though single readings can be large; an effect the other way counts as inactive or inconclusive; note: nearly all actives have a fitted effect of over 55% in size
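Human tau K18 P301L (15 uM unlabeled, 0.24 uM Alexa 594-labeled) in 100 mM sodium acetate pH 7 with 20 uM heparin, 6 hr at 37 C. ThT 30 uM added, 1 hr ambient; Alexa 594 FP and total fluorescence read at 555/632 nm.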
Tau ThT inhib = blocks human tau fibril formation measured by thioflavin T; P10636; recombinant tau K18 P301L (four-repeat tau fragment), heparin-induced fibrillization, ThT fluorescence; Potency, µM (doses to about 57.4 µM), hits mostly inhibitors; 270,000 compounds, 2.1% hits; AID 1460; active = well fitted curve in the direction sought with a large enough effect; inconclusive = small, poorly fitted or top-dose-only effect, or another doubt; inactive = no such curve, though single readings can be large; an effect the other way counts as inactive or inconclusive; note: nearly all actives have a fitted effect of over 55% in size
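Tau K18 P301L fragment (15 uM unlabeled plus 0.24 uM Alexa 594-labeled) in 100 mM sodium acetate pH 7 with compound, fibrillization induced by 20 uM heparin for 6 hr at 37 C. Thioflavin T (30 uM) added, fluorescence read after 1 hr (ex 450, em 510 nm).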
A number is an active result; 0 = inactive; ? = inconclusive; - = no result given; [ ] = remark or other dose. Unless noted, calls come from the whole dose curve; as a rule, active = well fitted inhibition curve with a large enough effect (not every such curve was filed as active); inconclusive = small, poorly fitted or top-dose-only effect, or another doubt; inactive = no such curve, though single readings can be large or run the other way.

SMILES | ALDH1A1 block | HPGD inh | Tau FP inhib | JMJD2E inh | Tau fluor cs | Tau ThT inhib
CCn1c(SCC(=O)N/N=C/C=C/c2ccco2)nc2ccccc21 | 12.6µM | 0 | ? | 0 | 0 | ?
O=C(COC(=O)CC1CC2CCC1C2)NC(=O)NCc1ccco1 (stereo unspecified) | 14µM | 0 | 0 | 0 | 0 | 0
CCOC(=O)C1=C(C)N(c2ccc(OC)cc2)C(=O)/C1=C\c1ccc(O)c(OCC)c1 | - | - | ? | 0 | ? | 25µM
Cn1nc(-c2ccc(N3CCN(CCO)CC3)c([N+](=O)[O-])c2)c2ccccc2c1=O | 4.47µM | - | 0 | 0 | 0 | 0
CCn1c(SCC(=O)N2CCCc3ccccc32)nnc1-c1ccco1 | 22µM | 0 | 0 | 0 | 0 | 0
COc1ccc(C(=O)Nc2ccccc2)cc1[N+](=O)[O-] | 20µM | 0 | - | - | - | -
COc1ccc(C2=CSC3=C(C(=O)c4cccc(S(=O)(=O)N(C)C)c4)CCN23)cc1 | 2µM | 0 | ? | 0 | ? | 25µM
Cc1ccc(S(=O)(=O)c2nc(NCCN(C)C)sc2Cl)cc1 | 0 | 0 | 0 | 0 | 0 | 0
Cc1nnc(SCC(=O)Nc2c(C)n(C)n(-c3ccccc3)c2=O)n1Cc1ccccc1 | 0 | - | 0 | 0 | 0 | 0
C=CCOC(=O)C(=O)/C=C/c1coc2ccccc2c1=O | 31.6µM | - | ? | 0 | 0 | 0
O[C@H](C[C@@H]1CCCCN1)c1ccc2c(c1)oc1ccccc12 | 0[13.5 µM] | 0 | - | - | - | -
Cc1ccc(C)c(-n2c(N)c(C(N)=O)sc2=S)c1 | 0 | ? | 0 | 0 | 0 | 0
O=C(CSc1nc2ccccc2c(=O)[nH]1)c1ccc(O)cc1O | ? | - | 0 | ? | 0 | 0
Cc1nnc(N/N=C/c2ccc(-c3ccc(Br)cc3)o2)n1N | 7.94µM | - | 0 | 5.62µM | ? | 7.94µM
Cc1nn(Cc2ccccc2)c2c1C(c1ccc(Cl)cc1)C(C#N)=C(N)O2 (stereo unspecified) | ? | 1µM | 0 | 0 | 0 | ?
COc1ccc(CNC(=O)NC2CCCCC2)cc1 | 0 | 0 | 0 | 0 | 0 | 0
CCCn1c(-c2ccc(F)cc2)nc2c(N3CCCN(Cc4ccccc4)CC3)nc(C)nc21 | ? | ? | 0 | ? | 0 | ?
COc1ccccc1N(O)C1CC(=O)N(c2ccc(F)cc2)C1=O (stereo unspecified) | 1.3µM | 22µM | ? | ? | 16µM[quencher] | 14µM
CCCC(=O)N(c1ccc2oc(=O)sc2c1)S(=O)(=O)c1cccs1 | 0 | 0 | ? | 0 | 0 | 31.6µM
COCCCNC(=O)Cn1cc(C(C)=O)c2ccccc21 | 0 | 0 | 0 | 0 | 0 | 0
CCOC(=O)C1CCN(CC(=O)N2C(C)CCCC2C)CC1 (stereo unspecified) | 11.2µM | 0 | 0 | ? | 0 | 0
O=[N+]([O-])c1ccc(N2CCCC2)cc1N1CCCC1 | 14µM | 0 | 0 | 0 | 0 | 18µM
O=c1c2cc3c(nc2ncn1Cc1ccc(Cl)cc1)CCCC3 | - | - | 0 | - | 0 | 0
Cc1cc[n+](-c2[nH]c(=O)sc2/C=N/NC([S-])=Nc2ccccc2)cc1C | ? | 0 | ? | 0 | ? | ?
COc1ccc(C2=NOC(C(=O)N3CCCc4ccccc43)C2)cc1 (stereo unspecified) | 13µM | 0 | 0 | 0 | 0 | 0
SMILES | ALDH1A1 block | HPGD inh | Tau FP inhib | JMJD2E inh | Tau fluor cs | Tau ThT inhib
Cc1nn(C)c2c1c(C(F)(F)F)cc(=O)n2CC(=O)NCc1ccc(OC(C)C)cc1 | - | - | 0 | - | 0 | 0
CCOc1ccc2cc(C#N)c(SCC(=O)N3CCOCC3)nc2c1 | 3.5µM | ? | 0 | 0 | 0 | 0
CC(C)OCCCNC(=O)CN1C(=O)CSc2ccc(S(=O)(=O)N3CCCCC3)cc21 | - | - | 0 | - | 0 | 0
Cc1cc2c(=O)n(Cc3ccco3)c(SCC(=O)N3CCCc4ccccc43)nc2s1 | 11µM | 0 | 0 | 0 | 0 | 0
O=C(NC(=S)Nc1ccc(Cc2ccncc2)cc1)c1ccccc1Cl | ? | - | 0 | 0 | 0 | 0
O=c1c(CCc2ccccc2)nc2cncnc2n1Cc1ccccc1 | 25.1µM | - | - | - | - | -
COCc1cc(C)nc2sc3c(c12)NC(c1ccc(O)cc1)N(c1ccc(C)cc1)C3=O (stereo unspecified) | - | - | 0 | - | ? | 0
Fc1ccccc1CN1CCCCCCC1 | 14.1µM | 0 | 0 | 0 | 0 | 0
COC(=O)c1ccc(Cn2cnc3nc4c(cc3c2=O)CCCC4)cc1 | - | - | 0 | - | 0 | 0
Cc1cccc2cc3c(nc12)SC(=NCC1CCCO1)N(Cc1ccco1)C3 (stereo unspecified) | 4.5µM | - | 0 | 0 | 0 | ?
